A selection: hits, their analogues and other compounds. The true share with any hit is near 17%.
HepG2 tox: kills HepG2 cells in TGF-b inhibitor counter-screen. HepG2 CAGA-GFP viability, ATP luminescence, 18 h. Potency, µM (doses to about 46.1 µM), hits mostly cytotoxic. 410,000 compounds, 0.76% hits. AID 588856
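CellTiter-Glo luminescence gave cytotoxicity after 18 hours at 37 degrees C. The cells were HepG2 CAGA-GFP in 1% FBS DMEM, stimulated with 500 pg/mL TGF-beta after compound addition. %Activity was normalised to no-cell wells (complete cell-killing) and DMSO (no toxicity), and curves were fitted and classified.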
DT40 TDP1 CPT: DT40-hTDP1 cell growth loss with CPT; 420,000 compounds, 12% hits; chicken DT40 Tdp1-/-;hTDP1 cells + 20 nM CPT, ATP luminescence, 48 h; Potency, µM (titrated, usually from 46.2 µM), hits mostly inhibitors; further: nearly all actives have a fitted effect of over 55% in size
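Chicken DT40 Tdp1-/- cells complemented with human TDP1, 400 cells/well, exposed to compounds plus 20 nM camptothecin for at least 48 h at 37 C; viability read as ATP content by CellTiter-Glo luminescence.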
DT40 TDP1 no CPT: qHTS for Inhibitors of human tyrosyl-DNA phosphodiesterase 1 (TDP1): qHTS in cells in absence of CPT; DT40 Tdp1-/- hTDP1 cells, no CPT, ATP luminescence, 48 h; Potency, µM (highest dose often 46.2 µM), hits mostly inhibitors; 420,000 compounds, 15% hits; further: nearly all actives have a fitted effect of over 55% in size
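Stably hTDP1-transfected Tdp1-null chicken DT40 cells were treated with library compounds minus camptothecin and grown for at least 48 hr at 37 °C, after which cellular ATP was quantified by luminescence.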
ATXN viability: cell viability loss in ATXN counter-screen; S2 cells (HEK-293 line with an ATXN2-luciferase reporter) viability, CellTiter-Fluor protease fluorescence, 24 h; Potency, µM (titrated, usually from 56.7 µM), actives largely listed as cytotoxic; 400,000 compounds, 0.49% hits; AID 651635; further: nearly all actives have a fitted effect of over 40% in size
ATXN2 expr inh: inhibitors of ATXN2 expression | HEK-293 ATXN2-luciferase reporter, luminescence, 24 h | Potency, µM (highest dose often 57 µM), actives largely listed as inhibitors | 360,000 compounds, 0.72% hits; further: nearly all actives have a fitted effect of over 55% in size
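qHTS (up to 57 uM final) was run with 24 h compound exposure of reporter cells at 37 °C. Each well was multiplexed: SteadyGlo luminescence measured ATXN2-luciferase expression after a fluorogenic Gly-Phe-AFC viability readout (25 uM final).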
TGFb inhibitor: blocks TGF-b signaling; HepG2 CAGA-GFP TGF-b/SMAD3 reporter, GFP fluorescence, 18 h; TGF-beta stimulated, 500 pg/mL final; Potency, µM (doses to about 46.1 µM), usual class: inhibitors; 410,000 compounds, 1.2% hits; AID 588855; further: nearly all actives have a fitted effect of over 65% in size
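Smad-responsive CAGA-GFP expression was quantified in HEPG2 cells exposed to compounds and 500 pg/mL final TGF-beta for 18 h at 37 degrees C; unstimulated wells defined full inhibition.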
Each line names hits and unclear results; the compound was inactive in the other large screens. The call rests on the fitted dose curve; in most records, active means well fitted curve in the direction sought with a large enough effect; inconclusive means small, poorly fitted or top-dose-only effect, or another doubt; inactive means no such curve, though single readings can be large; an effect the other way counts as inactive or inconclusive.

CO/C=C\C=C/c1nnn(-c2ccc(Cl)cc2)n1	DT40 TDP1 CPT inconclusive, DT40 TDP1 no CPT 23µM
Cc1cccc(C(=O)N2CCc3cc(CNS(=O)(=O)c4cccs4)ccc32)c1	DT40 TDP1 CPT 23µM, DT40 TDP1 no CPT 21µM, TGFb inhibitor inconclusive (no result: ATXN viability, ATXN2 expr inh)
COC(=O)c1ccc(OCC2c3cc(OC)c(OC)cc3CCN2C(=O)Cc2ccc(OC)c(OC)c2)cc1 (centres undefined)	DT40 TDP1 CPT 23.1µM, DT40 TDP1 no CPT inconclusive
CN1CCN(/N=C/c2ccc(N(c3ccccc3)c3ccccc3)cc2)CC1	DT40 TDP1 CPT inconclusive, DT40 TDP1 no CPT inconclusive, ATXN2 expr inh 0.84µM, TGFb inhibitor 2µM (no result: ATXN viability)
CCCCCCCCN1C(=O)[C@H](CC(=O)NCCCN2CCCC2=O)C[C@@]2(C(=O)OC)CC(C)(C)CC=C12	DT40 TDP1 CPT 13µM, DT40 TDP1 no CPT 13µM (no result: HepG2 tox, ATXN viability, ATXN2 expr inh, TGFb inhibitor)
CCN(C(=O)CN(C)S(=O)(=O)c1ccc2c(c1)c(=O)n(C)c(=O)n2C)c1ccc(OC)cc1	DT40 TDP1 no CPT 23µM
CCOC(=O)c1c(NC(C)=O)sc(/C(C)=N/Nc2ccc(C(=O)O)cc2)c1C	DT40 TDP1 CPT inconclusive, DT40 TDP1 no CPT inconclusive
N#CCCn1c(SCC(=O)c2c[nH]c3ccccc23)nc2ccccc21	DT40 TDP1 CPT 23µM, DT40 TDP1 no CPT 18µM, ATXN viability inconclusive
O=C1CCc2cc(S(=O)(=O)NCc3ccccc3Cl)ccc2N1	TGFb inhibitor inconclusive
COc1ccc(C(C)=O)cc1CSc1ccc(S(=O)(=O)N2CCCCC2)cn1	DT40 TDP1 CPT inconclusive, DT40 TDP1 no CPT 16µM, TGFb inhibitor inconclusive
O=C(CC1(O)C(=O)Nc2ccccc21)c1cccnc1 (centres undefined)	none
COc1ccc(C(=O)Nc2ccccc2N2CCOCC2)cc1[N+](=O)[O-]	DT40 TDP1 no CPT inconclusive
O=C(c1sc2ccccc2c1Cl)N(Cc1ccco1)C1CCS(=O)(=O)C1 (centres undefined)	DT40 TDP1 CPT inconclusive, DT40 TDP1 no CPT 26µM
Clc1cccc(Cl)c1CSc1nnc(CN2CCOCC2)n1-c1ccccc1	DT40 TDP1 CPT 16µM, DT40 TDP1 no CPT inconclusive
CCOc1cc(C(=O)OC(C(=O)NC(=O)NC)c2ccccc2)ccc1OCC(=O)N1CCOCC1 (centres undefined)	DT40 TDP1 CPT 18µM, DT40 TDP1 no CPT 18µM
Nc1c(N(Cc2ccccc2)C(=O)COc2cccc(Cl)c2)c(=O)[nH]c(=O)n1Cc1ccccc1	DT40 TDP1 CPT 21µM, DT40 TDP1 no CPT inconclusive
Cc1cccc(NC(=O)C[n+]2ccc(N(C)C)cc2)c1	DT40 TDP1 CPT 15µM, DT40 TDP1 no CPT inconclusive
Cc1cc(C)c(NS(=O)(=O)c2ccc(NC(=O)CCC(=O)O)cc2)c(C)c1	none
O=C(c1cc(S(=O)(=O)N2CCOCC2)ccc1F)N(Cc1nnc(-c2ccccc2Cl)o1)C1CC1	DT40 TDP1 CPT inconclusive, DT40 TDP1 no CPT inconclusive
CCCCCCCCN1C(=O)[C@H](CC(=O)NCCc2ccccc2OC)C[C@@]2(C(=O)OC)CC(C)(C)CC=C12	DT40 TDP1 CPT 21µM, DT40 TDP1 no CPT inconclusive (no result: HepG2 tox, ATXN viability, ATXN2 expr inh, TGFb inhibitor)
CCOC(=O)c1cnn(-c2ccc(C(=O)Nc3ccc(C(C)=O)cc3)cc2)c1N	none
Cc1ccc(-n2nc3c(=O)n(CC(=O)NC(C)C)nc(C)c3c2C)cc1	none (no result: ATXN viability, ATXN2 expr inh)
Cc1ccc(Cn2nnc3c(=O)n(CC(=O)N4CCN(c5ccccc5)CC4)cnc32)cc1	DT40 TDP1 CPT 21µM, DT40 TDP1 no CPT inconclusive, TGFb inhibitor inconclusive
NS(=O)(=O)c1ccc(CCNc2ccnc3cc(Cl)ccc23)cc1	DT40 TDP1 CPT inconclusive, DT40 TDP1 no CPT 15µM
CCN(CC)C(=O)CSc1nc(N)c(C#N)c(-c2cccs2)c1C#N	none
COc1ccc(/C=C/c2nc3ccccc3n2C)cc1	DT40 TDP1 CPT 9.2µM, DT40 TDP1 no CPT 8.2µM, ATXN2 expr inh inconclusive
Cc1c(C(=O)NCc2cccc(Cl)c2)sc2ncnc(N(C)C3CCCCC3)c12	DT40 TDP1 CPT 20.6µM, DT40 TDP1 no CPT inconclusive, ATXN2 expr inh inconclusive, TGFb inhibitor inconclusive
Cc1ccc(S(=O)(=O)/N=C(\CCl)N2CCOCC2)cc1	DT40 TDP1 CPT 15µM, DT40 TDP1 no CPT 16µM, TGFb inhibitor inconclusive
COc1ccccc1N1CCN(C(=O)c2ccc(S(=O)(=O)N3CCCCCC3)cc2)CC1	DT40 TDP1 CPT inconclusive, DT40 TDP1 no CPT inconclusive, TGFb inhibitor inconclusive
O=C1CCC/C=C/C[C@H](CC(=O)N(CCO)Cc2ccccc2)C(=O)N[C@@H](Cc2ccccc2)CO1	DT40 TDP1 CPT inconclusive, DT40 TDP1 no CPT 21µM
C=CCN1CCc2nc(N)sc2CC1	none
Cc1cccc(NC(=S)NCc2ccncc2)c1C	none
O=C(NC(c1ccc(Cl)cc1)c1ccsc1)C1CCN(Cc2ccc(Oc3ccccc3)cc2)CC1 (centres undefined)	DT40 TDP1 CPT 2.59µM, DT40 TDP1 no CPT 2.59µM, ATXN viability inconclusive
Cc1ccc(S(=O)(=O)Oc2cccc(/C=N/Nc3ccc(C(=O)O)cc3)c2)cc1	ATXN viability inconclusive
COc1ccccc1NS(=O)(=O)c1ccc(NC(C)=O)cc1	none
Cc1ccc(NC(=O)CN2C(=O)S/C(=C\c3cc(C)n(C)c3C)C2=O)cc1	none
O=C(NCc1nc(-c2ccc(C(F)(F)F)cc2)no1)Nc1ccc(F)cc1F	none
Cc1ccc(NC(=O)C(=O)NCC(c2cccnc2)N2CCN(Cc3ccccc3)CC2)cc1F (centres undefined)	DT40 TDP1 CPT 7.3µM, DT40 TDP1 no CPT 5.8µM
COc1cc(NC(=O)c2cc3nc(-c4ccccc4)cc(-c4ccccc4)n3n2)c(OC)cc1Cl	none (no result: ATXN viability, ATXN2 expr inh)
CC1CCCCN1C(=O)CN1C(=O)CN(C)C(=O)c2ccccc21 (centres undefined)	none
CN(C)c1ccc(-c2c(-c3ccc4c(c3)OCO4)noc2-c2ccsc2)cn1	DT40 TDP1 CPT inconclusive, DT40 TDP1 no CPT inconclusive, TGFb inhibitor inconclusive
